Compound activity deposited in PubChem by several laboratories.
Rows were chosen to be rich in hits. Some 32% of all compounds tested hit in one or more screens of this group.
CYP2C19 act – cytochrome P450 2C19 (human) activation; 96,000 tested, under 10 active; recombinant CYP2C19, luciferin-H EGE luminescence; hits give high values; 0 = fully inhibited enzyme, 1 = untreated enzyme; AID 1025; activation factor at 5 µM;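 active means activation factor of at least 2 at 5 µM in the primary screen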;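 further: 0 = wells with 2.5 mM tranylcypromine and 1 = vehicle-only wells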
PostGolgi yeast – growth inhibition of a yeast mutant, post-Golgi transport screen; inhibition, % at 10 µM; post-Golgi transport phenotypic cell assay; 0.9% of 98,000 active; AID 739;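 further: yeast cells grown in 1536-well plates; yeast grown about 18 h at 30C before absorbance read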
CYP2C19 inhib – human CYP2C19 inhibition. CYP2C19 Supersomes, luciferin-H EGE luminescence, 30 min. inhibition, % at 5 µM. 21% of 96,000 active. AID 778;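 active means CYP2C19 inhibition above a set limit at 5 µM in the primary screen, cut at about 50% in these data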;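 further: plate controls were negative control wells for no effect and 2.5 mM tranylcypromine positive control for full effect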
CYP2C9 activ – CYP2C9 (human) activation; recombinant CYP2C9, luciferin-H conversion, luminescence; hits give high values; factor 1 = untreated enzyme, 0 = blocked; activation factor at 5 µM; 1.4% of 96,000 active; AID 1024;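 active means activation factor of 2 or more for CYP2C9 at a 5 µM dose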;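 further: 0 = sulfaphenazole-blocked wells and 1 = vehicle-only wells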
Target sequence (P11712 whole entry, looked up): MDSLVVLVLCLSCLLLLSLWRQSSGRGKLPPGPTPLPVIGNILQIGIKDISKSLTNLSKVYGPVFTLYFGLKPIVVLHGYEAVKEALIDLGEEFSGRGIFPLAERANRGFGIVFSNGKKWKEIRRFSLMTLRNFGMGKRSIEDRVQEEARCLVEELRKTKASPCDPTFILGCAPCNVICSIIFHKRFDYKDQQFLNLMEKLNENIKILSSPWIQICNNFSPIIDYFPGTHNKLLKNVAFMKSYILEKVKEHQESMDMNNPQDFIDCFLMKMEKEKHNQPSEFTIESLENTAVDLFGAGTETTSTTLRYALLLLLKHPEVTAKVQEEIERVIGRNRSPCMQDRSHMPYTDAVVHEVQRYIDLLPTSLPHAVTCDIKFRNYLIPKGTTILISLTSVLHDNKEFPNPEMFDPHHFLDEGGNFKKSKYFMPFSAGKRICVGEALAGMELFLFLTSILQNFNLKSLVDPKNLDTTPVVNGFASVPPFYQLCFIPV
CYP2C9 inhib – inhibitors of human CYP2C9 | AID 777 | inhibition, % at 5 µM | CYP2C9 Supersomes, luciferin-H conversion, luminescence | 20% of 96,000 active;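 active means blocking of liver enzyme CYP2C9 beyond about 50% at 5 µM, limit read from the data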
PostGolgi ctrl – yeast control strain growth, post-Golgi counter-screen; efflux-deficient yeast background strain, growth absorbance A615, 16 h; inhibition, % at 10 µM; 5% of 98,000 active
* hit, by the source's call; · = no result given. Unless noted, no stated cut-off is given here; in the data, active means inhibition above about 30%; inactive means the rest.

SMILES | CYP2C19 act | PostGolgi yeast | CYP2C19 inhib | CYP2C9 activ | CYP2C9 inhib | PostGolgi ctrl
CSCCC(NC(=O)OC(C)(C)C)C(=O)NC(C(=O)NC(CC(C)C)C(N)=O)C(C)C (stereo not drawn) | 1.1 | 26 | -11 | 1 | 1 | 10
CCN(CC)c1nc(Nc2ccc(Cl)cc2)nc(OCC#N)n1 | 1.1 | 1 | -6 | 1 | 1 | 6
C=CCOC(=O)C1=C(C)NC(SCC(=O)Nc2nccs2)=C(C#N)C1c1cccs1 (stereo not drawn) | 0.8 | 7 | 17 | 0.8 | 16 | 5
CCC(NC(=O)NCc1ccc2c(c1)OCO2)(C(F)(F)F)C(F)(F)F | 0.1 | 7 | 86* | 0.5 | 52* | 3
Cc1cc(C)c(NC(=O)CS(=O)CC(=O)NC2CCCc3ccccc32)c(C)c1 (stereo not drawn) | 1 | -1 | -4 | 1.2 | -19 | 2
CCCCCc1ccc(CC(=O)Nn2c(C)nc3ccccc3c2=O)cc1 | 0.4 | -3 | 60* | 0.1 | 95* | 41*
CCCc1nnc2n1N=C(c1ccc(OC)c(OC)c1)CS2 | · | 6 | · | · | · | 7
Cc1cc(C)cc(NC(=O)C2CCCN2C(=O)Oc2ccccc2)c1 (stereo not drawn) | 0.3 | 3 | 66* | 0.3 | 67* | 15
Clc1ccc(Cn2c(-c3cccnc3Cl)nc3ccccc32)c(Cl)c1 | 0.4 | 3 | 60* | 0.4 | 58* | 38*
COc1ccc(-c2nc(C#N)c(N3CCCCCC3)o2)cc1OC | 0.7 | 13 | 34 | 0.5 | 52* | 34*
COc1ccc(CCn2c(C)cc(C(=O)CSc3nnnn3-c3ccccc3)c2C)cc1OC | 0.6 | 0 | 42 | 2.1* | -115 | 18
C/C(CCc1ccc2c(c1)OCO2)=N\N=C1\NC(=O)CC(C(=O)Nc2ccccc2)S1 (stereo not drawn) | 0.8 | 8 | 22 | 0.3 | 68* | -6
COc1ccc(CCNC(=O)CC2Nc3ccccc3NC2=O)cc1OC (stereo not drawn) | 0.8 | 5 | 21 | 0.7 | 27 | 3
CCOc1cc(CN2CCN(C(=O)c3ccco3)CC2)ccc1OC | 1 | 2 | 3 | 1.1 | -14 | 2
COCCN1C(=O)c2oc3ccccc3c(=O)c2C1c1ccc(O)c(OC)c1 (stereo not drawn) | 0.7 | -1 | 30 | 0.8 | 21 | 6
O=C1CC(=O)N(CCc2ccc(F)cc2)C(=O)N1 | 1 | -5 | 0 | 0.9 | 14 | 4
CCCCC(=O)Nc1ccc(C(=O)NCc2ccncc2)cc1 | 0.4 | -21 | 63* | 0.3 | 70* | -1
CC1CCCCC1NS(=O)(=O)c1ccc(S(=O)(=O)NCc2ccncc2)cc1 (stereo not drawn) | 0 | -4 | 98* | 0 | 100* | -3
COc1cc(C(=O)COC(=O)Cc2cnc3sccn23)cc(OC)c1OC | 0.9 | -6 | 9 | 1.1 | -13 | 23
C=C(C)Cn1c(N2CCC(Cc3ccccc3)CC2)nc2c1c(=O)[nH]c(=O)n2C | · | 12 | · | · | · | 54*
O=C(Nc1ccc(Oc2ccc(NC(=O)c3ccco3)c(NC(=O)c3ccco3)c2)cc1)c1ccco1 | 0.5 | -11 | 51* | 0.3 | 73* | 5
O=C(CCCOc1ccccc1)N1CCc2ccccc2C1 | 0.2 | -4 | 83* | 0.5 | 50 | 12
CC(C)c1ccc(/C=C/C(=O)n2nnc3ccccc32)cc1 | 1.2 | 12 | -22 | 1.1 | -8 | 10
CCN(CCC(=O)Nc1ccc(Br)c(C)c1)Cc1ccccc1 | 0.6 | 6 | 38 | 0.4 | 64* | 11
COc1ccc(NC(=O)CCn2nc(C)cc2C)cc1 | 0.3 | 10 | 68* | 1.4 | -43 | 15
SMILES | CYP2C19 act | PostGolgi yeast | CYP2C19 inhib | CYP2C9 activ | CYP2C9 inhib | PostGolgi ctrl
CCCn1c(SCC(=O)NC(=O)NCc2ccco2)n[nH]c1=O | 0.9 | 0 | 9 | 0.8 | 21 | 3
O=C(Nc1ccc(F)cc1F)c1ccco1 | 1.1 | 2 | -6 | 0.9 | 6 | 16
O=C(NCc1ccccc1)NC1CCCCC1 | 0.8 | 10 | 22 | 1 | -5 | -1
O=C(COC(=O)c1c2ccccc2cc2ccccc12)Nc1ncc(C(F)(F)F)cc1Cl | 0.9 | -2 | 7 | 0.8 | 17 | 6
CCCOc1ccc(/C(O)=C2/C(=O)C(=O)N(CCCn3ccnc3)C2c2ccco2)cc1 (stereo not drawn) | 0.8 | -1 | 24 | 0.8 | 16 | 29
CCOC(=O)C1CCN(Cc2cnc(Oc3ccc(OC)cc3)s2)CC1 | 0.9 | 6 | 8 | 0.9 | 12 | -2
